SMARCA2 activ – SMARCA2 function activation, primary screen; 370,000 compounds, 1% hits; AID 652017; MG213 cells, MMTV-luciferase reporter, dexamethasone, overnight; activation, % at 9.1 µM; in the data active = activation above about 7.8%;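 also: 0% = vehicle wells and 100% = reference activator wells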
hgDAF-12 ag – hgDAF-12 agonism, primary luciferase screen | activation, % at 6.8 µM | 370,000 compounds, 1.8% hits | HEK293 GAL4-hgDAF12 UAS-luciferase reporter, agonist luminescence; normalized to butyrate control;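 active = activation above a cutoff set at the mean of all screened compounds plus 3 SD, cut at about 10% in these data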;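 also: 0% = DMSO wells and 100% = sodium butyrate wells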
hcDAF12 agonist – activators of H. contortus DAF-12 nuclear receptor; HEK293 hcDAF-12 lit1-tk-luc reporter, luminescence; 0% DMSO, 100% Δ7-dafachronic acid; activation, % at 6.8 µM; 370,000 compounds, 1.4% hits;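 active = activation above the mean of all tested compounds plus 3 SD, cut at about 5.5% in these data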;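 also: 100% = response to 3 µM Δ7-dafachronic acid high control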
DAX1 inh – inhibitors of DAX1 repression of SF-1 activated StAR promoter | inhibition, % at 6.8 µM | HEK293T StAR-luciferase reporter, SF-1/DAX-1 repression relief | AID 652010 | 370,000 compounds, 1.1% hits;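 active = inhibition above the mean over all tested compounds plus 3 SD, cut at about 3.6% in these data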;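 also: 0% = DAX-1 cells with DMSO and 100% = cells lacking DAX-1 with DMSO; higher inhibition means more luminescence from relief of DAX-1 repression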
ssDAF12 agonist – activators of S. stercoralis DAF-12 nuclear receptor; HEK293 ssDAF-12/GRIP1 lit1-tk-luc reporter, luminescence; % of 3 µM dafachronic acid response; activation, % at 6.8 µM; 370,000 compounds, 1% hits; AID 652126;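 active = activation above the mean over all tested compounds plus 3 SD, cut at about 0.9% in these data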;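 also: 0% = DMSO-only wells and 100% = 3 µM delta7-dafachronic acid wells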
SMARCA2 conf – confirmation of SMARCA2 (BRM) function activators; shares compounds with SMARCA2 activ; MG213 cells, MMTV-luciferase with dexamethasone, luminescence, overnight; MG213 cells expressing E1A, Rb sequestered; DMSO wells 0%, reference activator 100%; activation, % at 9.1 µM; 3,500 compounds, 30% hits; AID 652260;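 active = activation above its plate's cutoff, the mean activation of tested wells plus 3 SD, cut at about 7.9% in these data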
GAL4-VP16 Luc – GAL4-VP16 reporter activation counter-screen; HEK293 GAL4-VP16 pG5luc reporter, luciferase luminescence; scaled: DMSO wells 0%, SAHA wells 100%; 3,500 compounds, 41% hits; activation, % at 9.1 µM; shares compounds with SMARCA2 activ;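 active = activation above the solvent-only control well mean plus 3 SD, averaged across control plates, cut at about 5.2% in these data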
LXR ag – counter-screen for hcDAF-12 agonists: agonists of human LXR-beta | activation, % at 6.8 µM | HEK293 Gal4-LXR tk-luc reporter, luminescence, 24 h; normalized: DMSO 0%, positive control 100% | shares compounds with hcDAF12 agonist | 3,400 tested, under 10 active | AID 743027;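 active = mean percent activation of the reporter above a cutoff set as the average over tested compounds plus their standard deviation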
Target sequence (P55055 whole entry, looked up, the tested form may be a part): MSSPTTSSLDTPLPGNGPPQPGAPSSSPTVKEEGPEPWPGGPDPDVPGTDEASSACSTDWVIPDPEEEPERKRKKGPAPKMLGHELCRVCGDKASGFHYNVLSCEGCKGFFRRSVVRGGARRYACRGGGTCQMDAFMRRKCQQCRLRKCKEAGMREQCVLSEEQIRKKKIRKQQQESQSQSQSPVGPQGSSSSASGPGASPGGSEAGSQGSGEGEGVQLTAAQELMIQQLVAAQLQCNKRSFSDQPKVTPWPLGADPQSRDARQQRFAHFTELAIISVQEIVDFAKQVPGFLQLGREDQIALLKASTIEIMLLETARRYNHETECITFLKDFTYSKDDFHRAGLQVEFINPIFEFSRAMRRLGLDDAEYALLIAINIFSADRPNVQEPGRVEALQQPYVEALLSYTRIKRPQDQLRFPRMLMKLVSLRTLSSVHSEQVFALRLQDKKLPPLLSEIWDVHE
hcDAF12 ag – hcDAF-12 agonism, confirmation assay. 3,400 compounds, 61% hits. HEK293 hcDAF-12 lit1-tk-luc reporter, luminescence; % of Δ7-dafachronic acid response. shares compounds with hcDAF12 agonist. activation, % at 6.8 µM;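 active = mean activation across triplicate tests above the threshold derived from the earlier primary screen, cut at about 5.5% in these data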;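 also: 0% = DMSO only wells and 100% = 3 µM Δ7-dafachronic acid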
hgDAF12 ag – confirmation of H. glycines DAF-12 agonists. 3,300 compounds, 80% hits. shares compounds with hgDAF-12 ag. HEK293 GAL4-hgDAF12 luciferase reporter, agonist mode; percent of butyrate response. activation, % at 6.8 µM;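 active = mean activation over triplicate wells above the hit cutoff derived from the earlier primary screen, cut at about 11% in these data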;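 also: 0% = DMSO low control and 100% = 2 mM sodium butyrate high control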
LXRb DAF12 ctr – counter-screen for DAF-12 agonists: agonists of human LXR-beta; 3,300 tested, under 10 active; activation, % at 6.8 µM; shares compounds with hgDAF-12 ag; AID 743051; HEK293 Gal4-LXR luciferase reporter, 24 h;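 active = mean activation of the triplicate above a set limit carried over from the primary screen, none filed active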
Starred values were filed as active, the others as inactive; x = no result given. In the library only some 4.2% were active in any assay of this set; here they are far more common.

SMILES	SMARCA2 activ	hgDAF-12 ag	hcDAF12 agonist	DAX1 inh	ssDAF12 agonist	SMARCA2 conf	GAL4-VP16 Luc	hgDAF12 ag	LXRb DAF12 ctr	others
CCN(CC)c1ccc(C=N/C(C#N)=C(\N)C#N)cc1	8.8*	15.2*	3.5	1.1	-0.9	3.4	7.5*	9.7	0.3
CCC(=O)NC1=C(Nc2ccc(N)cc2)C(=O)c2ccccc2C1=O	9.0*	13.5*	7.9*	1.8	0.8	7.5	11.0*	11.2*	0.5	LXR ag=1.1;hcDAF12 ag=8.0*
Cc1ccc(C(=O)NCCCc2ccccc2)c(C)c1	10.4*	14.8*	4.7	3.1	0.2	13.3*	8.5*	15.9*	0.7
COCCCNC(=O)C[C@H]1C[C@@]2(C(=O)OC)C(=C[C@H](C(C)(C)C)O[C@@H]2C)N(Cc2ccco2)C1=O	-1.0	2.4	-0.6	-0.3	-1.5	x	x	x	x
COc1cccc(/C=C/c2ccc3cccc(O)c3n2)c1	14.1*	14.5*	9.0*	0.0	1.5*	-3.3	23.1*	23.9*	0.9	LXR ag=1.6;hcDAF12 ag=8.5*
CCCC(=O)Nc1ccc(NC(=O)c2ccco2)cn1	2.7	4.7	-1.5	0.2	-0.8	x	x	x	x
CC(=Nc1ccc(C)cc1C)c1sc2ccccc2c1O	15.2*	21.0*	5.7*	4.2*	1.9*	1.6	10.5*	24.1*	1.3
COc1ccccc1C(=O)OCCc1ccccc1	11.3*	16.8*	6.2*	2.9	0.9*	7.4	6.5*	11.5*	0.5
Cc1ccsc1/C=N/NC(=O)c1sccc1C	10.8*	13.3*	7.2*	3.7*	1.6*	12.0*	11.0*	17.5*	0.8
CON(Cc1ccccc1)S(=O)(=O)c1ccccc1Br	1.6	-1.0	-2.0	-0.2	0.1	x	x	x	x
Oc1ccccc1C=Nc1ccccc1-c1nc2ccccc2[nH]1	8.3*	18.1*	2.5	1.6	-0.7	4.5	10.5*	-1.7	0.3
COc1ccc(Nc2nc(N)nc(CSC(=S)N3CCCCC3)n2)cc1	0.7	7.7	0.3	0.1	-1.0	x	x	x	x
CCc1nnc(NC(=O)CSc2ccc(-c3nc4ccc(C)cc4[nH]3)cn2)s1	8.7*	16.9*	7.3*	4.4*	0.2	8.4*	11.7*	17.7*	0.8	LXR ag=1.5;hcDAF12 ag=7.8*
COc1cccc(-c2noc(-c3cccs3)n2)c1	9.5*	14.6*	6.9*	4.0*	1.4*	8.0*	13.4*	20.6*	1.0	LXR ag=1.7;hcDAF12 ag=11.0*
Cc1ccc(N2Cc3ccccc3C2=O)cc1	10.2*	16.0*	12.1*	1.9	1.5*	2.7	5.0	17.2*	0.9	LXR ag=1.5;hcDAF12 ag=8.8*
CN(C)c1ccc(NC(=O)/C=C/c2ccccc2Cl)cc1	8.2*	18.2*	3.8	2.2	-1.0	7.0	11.0*	13.6*	0.6
Cc1occc1C(=O)N/N=C/c1cnn(C)c1C	8.8*	15.8*	2.9	3.2	0.4	4.2	4.7	8.6	0.4
Cc1c(/C=C/C(=O)c2ccc(O)cc2)cnn1C	8.0*	16.9*	3.8	1.7	0.5	13.8*	6.9*	9.1	0.4
COc1cccc(NC(=O)CN(C)CC(=O)Nc2ccc3c(c2)OCO3)c1	1.8	-1.5	-1.6	1.2	-1.0	x	x	x	x
CCCN1CCS(=O)(=O)N(Cc2cn(CC(=O)OCC)nn2)C(C(=O)OC)C1 (stereo unspecified)	2.1	-1.9	-2.0	-0.2	-1.8	x	x	x	x
C[C@@H]1CN([C@@H](C)CO)C(=O)CCCn2nncc2CO[C@H]1CN(C)C(=O)Nc1ccc(N2CCN(C)CC2)cc1	-3.5	-0.7	0.3	0.0	-1.0	x	x	x	x
C=CCN1C(=O)/C(=C/c2ccc(OCC(=O)O)cc2)S/C1=N/c1nccs1	2.0	-1.5	-0.3	0.6	-0.9	x	x	x	x
CCOC(=O)C1=CCN(S(=O)(=O)c2ccc(F)cc2)C1c1ccc(Cl)cc1 (stereo unspecified)	-3.0	-0.5	-0.1	-0.5	0.0	x	x	x	x
O=C(Nc1nc2ccccc2n1CCN1CCCC1)c1ccc(Cl)cc1	9.1*	17.9*	7.3*	0.6	-0.3	18.1*	13.5*	16.2*	0.4	LXR ag=0.6;hcDAF12 ag=9.5*
COc1nc(-c2ccccc2)nnc1-c1ccccc1	10.5*	15.1*	15.3*	3.2	1.3*	7.2	12.8*	20.1*	0.8
SMILES	SMARCA2 activ	hgDAF-12 ag	hcDAF12 agonist	DAX1 inh	ssDAF12 agonist	SMARCA2 conf	GAL4-VP16 Luc	hgDAF12 ag	LXRb DAF12 ctr	others
Cc1ccsc1C(=O)NNC(=O)C1CC=CCC1C(=O)O (stereo unspecified)	8.6*	17.2*	5.4	4.2*	1.4*	2.6	2.4	4.9	0.1
COc1ccc(Nc2nc(N)nc(CSc3nccn3C)n2)cc1	8.7*	21.2*	3.2	3.2	-0.2	5.9	8.2*	12.6*	0.5
CCOC(=O)c1ccc(Nc2ncccc2[N+](=O)[O-])cc1	8.3*	18.3*	6.0*	0.9	1.7*	16.1*	6.2*	18.9*	0.9
CCc1ccc(Oc2c(Cl)cnn(-c3ccc(C)cc3)c2=O)cc1	x	0.5	-0.1	x	-1.8	x	x	x	x
O=c1[nH]c(SCc2ccc(Cl)cc2)nc2ccccc12	-3.9	-0.2	-1.0	0.6	-1.5	x	x	x	x
COC(=O)C[C@@H]1CC[C@H]2[C@H](COc3ccc(NC(=O)Nc4ccc(C#N)cc4)cc3C(=O)N2C)O1	-5.7	-0.2	-2.8	-0.9	-1.6	x	x	x	x
CCOC(=O)C(=CNc1nc(-c2ccc3ccccc3c2)cs1)C(=O)OCC	4.1	9.5	0.2	0.7	-0.3	x	x	x	x
O=C(C[C@H]1C=C[C@@H](NC(=O)c2ccncc2)[C@@H](CO)O1)NCC1CC1	-4.1	-0.7	-0.7	0.5	-0.7	x	x	x	x
COC(=O)C(Cc1c[nH]c2ccccc12)NC(=O)C(C)C (stereo unspecified)	-2.1	-1.5	1.3	-0.5	-1.1	x	x	x	x
CCOC(=O)[C@@]12CCCC3=C1N(CCC3)C(=O)[C@H]2CC(=O)NCc1ccccc1	-1.4	-0.6	-1.8	0.1	-1.2	x	x	x	x
Cc1ccc(/C=C/C2=NN(C)C(=O)CC2)cc1	8.3*	14.1*	2.9	3.0	-0.3	6.3	6.6*	15.3*	0.6
